Source: PubChem BioAssay
This is one part of a sample in which hits are shown more often than they occur.
LmPK inh: inhibitors of Leishmania mexicana pyruvate kinase | Q27686 | Potency, µM (doses to about 57.5 µM), for inactives: top-dose activity change, negative = inhibition, most hits filed as inhibitors | purified LmPK, Kinase-Glo ATP luminescence, 1 h | 290,000 tested, 0.37% active; also: potency is read from the fitted curve at half-maximal effect; % is scaled to controls: 0 for no effect and ±100 for the full control effect
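In 50 mM imidazole pH 7.2 with 7 mM MgCl2, LmPK (0.1 nM) turned over PEP (0.5 mM) and ADP (0.1 mM) for 1 h at room temperature. Luciferase read-out of ATP.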
Cycloheximide cs: counter-screen hit for Shiga toxin inhibitors, cycloheximide. cell reporter, cycloheximide protein synthesis inhibition counterscreen. max response, %. 300,000 tested, 12% active. AID 2314; in the data active = max response mostly above about 13%, no sharp cut-off; inactive = mostly below about 14%; also: read at 38.3 µM for the half of the compounds with a filed dose; 0% is about no effect
Giardia FBPA inh: Giardia lamblia aldolase inhibition; purified Giardia FBPA; Potency, µM (highest dose often 59.6 µM), inactives show at the highest dose activity, negative = inhibition, usual class: inhibitors; 290,000 tested, 0.71% active; AID 2451; also: potency is read from the fitted curve at half-maximal effect; % is scaled to controls: 0 for no effect and ±100 for the full control effect; nearly all actives have a fitted effect of over 55% in size
Target sequence (A8B2U2 whole entry, looked up): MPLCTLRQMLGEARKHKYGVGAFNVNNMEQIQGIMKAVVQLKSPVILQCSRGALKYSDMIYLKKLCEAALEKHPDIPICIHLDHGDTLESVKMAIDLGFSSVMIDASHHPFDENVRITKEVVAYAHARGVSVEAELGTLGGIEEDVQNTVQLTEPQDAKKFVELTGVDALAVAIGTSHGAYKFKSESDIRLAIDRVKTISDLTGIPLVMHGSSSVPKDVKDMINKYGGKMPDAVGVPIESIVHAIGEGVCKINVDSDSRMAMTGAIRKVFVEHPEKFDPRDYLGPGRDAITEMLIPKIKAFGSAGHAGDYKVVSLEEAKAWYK
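40 nM FBPA preincubated 10 min at RT with compound (up to 57.5 uM final), then substrate plus GAPDH/TPI/NAD/arsenate coupling and diaphorase/resazurin added. Fluorescence read after 20 min at RT, 525/598 nm.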
Shiga inhibitor: inhibitors of Shiga toxin in Vero cells; Vero cells, Shiga toxin protein synthesis inhibition reporter; inhibition, % at 38.7 µM; 290,000 tested, 9.2% active; AID 2315; in the data active = inhibition mostly above about 28%, no sharp cut-off; inactive = mostly below about 43%; also: 0% is about no effect
Tb PYK inh: blocks Trypanosoma brucei pyruvate kinase; Potency, µM (doses to about 76.8 µM), for the others: at the top dose activity, negative = inhibition, actives largely listed as inhibitors; 410,000 tested, 0.12% active; TbPYK enzyme, Kinase-Glo Plus ATP luminescence, 45 min; AID 624173; also: potency is read from the fitted curve at half-maximal effect; % is scaled to controls: 0 for no effect and ±100 for the full control effect; nearly all actives have a fitted effect of over 50% in size
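T. brucei PYK with substrate was exposed to pin-transferred compounds across a concentration series, then started with 130 uM ADP (final). After 45 min at room temperature, Kinase-Glo Plus luminescence was read, normalized and curve-fitted.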
RE007 growth inh: less growth of the S. pombe RE007 Vpr strain; S. pombe RE007 Vpr strain, BacTiter-Glo ATP luminescence, 24 h; Potency, µM (doses to about 92.2 µM), without a hit: top-dose activity change, negative = less growth, hits mostly inhibitors; 360,000 tested, 0.21% active; AID 651644; active = well fitted falling curve with a large enough effect; inconclusive = small, poorly fitted or top-dose-only effect; inactive = no such curve, though single readings can be large or run the other way; also: potency is read from the fitted curve at half-maximal effect; % is scaled to controls: 0 for no effect and ±100 for the full control effect; nearly all actives have a fitted effect of over 50% in size
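Fission yeast RE007 carrying one integrated HIV-1 vpr copy, seeded at OD 0.01 in PMG+AL medium with 23 nL pinned compound. Grown 24 h at 30 degrees; viability read by BacTiter-Glo luminescence after 5 min.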
Active calls of the source: *; [ ] = dose if it differs, or a comment. Unless noted, calls follow the shape of the dose curve; as a rule, active = well fitted curve in the direction sought with a large enough effect; inconclusive = small, poorly fitted or top-dose-only effect, or another doubt; inactive = no such curve, though single readings can be large; an effect the other way counts as inactive or inconclusive.

For O=Cc1c(Cl)nc2ccccn12 the results were LmPK inh 1%, Cycloheximide cs 1, Giardia FBPA inh 3%, Shiga inhibitor -3, Tb PYK inh -11% and RE007 growth inh 32%.
`CCOC(=O)COc1ccc2c(C#N)c3ccccn3c2c1` gave LmPK inh 5%, Cycloheximide cs -3, Giardia FBPA inh 5.6µM*, Shiga inhibitor -2, Tb PYK inh -1% and RE007 growth inh 2%.
For CCCCNC(=O)c1cccc(-n2cnc3cccnc32)c1C the results were Tb PYK inh 4%[15.4 µM].
CCCNC(=O)COC(=O)c1n[nH]c2ccccc12 was read as LmPK inh -1%, Cycloheximide cs 1, Giardia FBPA inh 1%, Shiga inhibitor 23, Tb PYK inh 3% and RE007 growth inh 10%.
`Cc1ccc(NC(=O)c2cnn(-c3ccccc3)c2C)c(C)c1` gave LmPK inh -3%, Cycloheximide cs 38*, Giardia FBPA inh -5%, Shiga inhibitor 23, Tb PYK inh 1% and RE007 growth inh 7%.
Screening Cc1nn2c(N3CCN(C)CC3)cc(C(C)(C)C)nc2c1-c1ccccc1 returned LmPK inh 7%, Cycloheximide cs 7, Giardia FBPA inh 0%, Shiga inhibitor -6, Tb PYK inh -14% and RE007 growth inh 0%.
`COc1ccc(NC(=O)C(=O)NCc2ccco2)c(OC)c1` gave Tb PYK inh -3%.
Screening CC12CCC=CC1C(c1cccc([N+](=O)[O-])c1)N(Cc1ccccc1)C2=O (configuration not stated) returned Cycloheximide cs 7, Giardia FBPA inh 8% and Shiga inhibitor 16.
For O=C(Nc1ccc(S(=O)(=O)Nc2ccccc2)cc1)N1CCCC1 the results were Tb PYK inh -2%.
Cc1cccc(NC(=O)c2ccc(NC(=O)c3ccccc3Br)cc2)c1 was read as LmPK inh 10%, Cycloheximide cs 20*, Shiga inhibitor 37, Tb PYK inh -6% and RE007 growth inh -2%.
`O=C(Nc1ccccc1)c1ccc(CSc2ncccn2)cc1` gave LmPK inh -22%, Cycloheximide cs 97*, Giardia FBPA inh -1%, Shiga inhibitor 107*, Tb PYK inh -6% and RE007 growth inh -5%.
For CCOc1cc(/C=C(\C#N)c2nc3ccccc3[nH]2)ccc1OC(C)C(=O)O (configuration not stated) the results were LmPK inh -2%, Cycloheximide cs 30*, Giardia FBPA inh -13%, Shiga inhibitor 77*, Tb PYK inh -3% and RE007 growth inh 9%.
Clc1ccc(-c2csc(=Nc3ccccc3)n2Cc2ccc3c(c2)OCO3)cc1 was read as Tb PYK inh 6%.
For C#CCCCC(=S)Nc1ccccc1 the results were Giardia FBPA inh 5%.
Screening O=C(NCCc1ccc(Cl)cc1)c1cc2ccccn2n1 returned LmPK inh -1%, Cycloheximide cs 25*, Giardia FBPA inh 0%, Shiga inhibitor 60, Tb PYK inh 1% and RE007 growth inh 6%.
Screening CN(C)c1ccc(NC(=O)Nc2ccc3c(c2)nnn3C)cc1 returned LmPK inh -5%, Cycloheximide cs 32*, Giardia FBPA inh -5%, Tb PYK inh -1% and RE007 growth inh -12%.
Screening CC[C@H](C)[C@H](NC(=O)CNC(=O)[C@H](CCCNC(=N)N)NC(=O)[C@H](CO)NC(=O)[C@H](C)NC(=O)[C@H](Cc1ccc(O)cc1)NC(=O)[C@H](Cc1c[nH]c2ccccc12)NC(=O)[C@H](C)NC(=O)[C@@H]1CCCN1C(=O)[C@H](CC(N)=O)NC(=O)[C@@H](NC(=O)[C@H](CC(=O)O)NC(=O)[C@@H]1CCCN1C(=O)[C@@H](N)[C@@H](C)O)[C@@H](C)CC)C(=O)N[C@@H](CCCNC(=N)N)C(=O)N1CCC[C@H]1C(=O)N[C@H](C(=O)NCC(=O)N[C@@H](CCCNC(=N)N)C(=O)N[C@@H](Cc1ccccc1)C(N)=O)C(C)C returned Cycloheximide cs -6, Giardia FBPA inh 10% and Shiga inhibitor -10.
`Cc1ccc2oc(-c3ccc(NC(=O)c4ccc5c(c4)OCO5)cc3)nc2c1` gave LmPK inh -2%, Cycloheximide cs 37*, Giardia FBPA inh 5%, Shiga inhibitor 58*, Tb PYK inh 1% and RE007 growth inh -2%.
For C=CCSCC(N)C(=O)O (configuration not stated) the results were Giardia FBPA inh -13%.
`CN=c1sc(C(=O)Nc2cccc(Cl)c2)cc(=O)n1C` gave LmPK inh 2%, Cycloheximide cs -2, Giardia FBPA inh 1%, Shiga inhibitor -17, Tb PYK inh 20µM* and RE007 growth inh 0%.
CC(C)CCn1c(Sc2nc3ccccc3o2)nc2c1c(=O)[nH]c(=O)n2C was read as LmPK inh -4%, Cycloheximide cs 73*, Giardia FBPA inh -20%, Shiga inhibitor 69*, Tb PYK inh -8% and RE007 growth inh -18%.
For CCCCNc1nc(C#N)nc(Nc2ccccc2)n1 the results were Giardia FBPA inh -1%.
`Brc1ccc(-c2csc(Nc3nc(-c4ccc(Br)cc4)cs3)n2)cc1` gave LmPK inh 1%, Cycloheximide cs 22*, Giardia FBPA inh 1%, Shiga inhibitor 42, Tb PYK inh -4% and RE007 growth inh -9%.
CS(=O)(=O)c1ncc(Cl)c(C(=O)N2CCN(c3cccc(Cl)c3)CC2)n1 was read as Cycloheximide cs -16, Shiga inhibitor -20 and Tb PYK inh -3%.
Cc1cccnc1NC(=O)Nc1ccc(Cl)cc1 was read as LmPK inh 8%, Cycloheximide cs 25*, Giardia FBPA inh 5%, Tb PYK inh -1% and RE007 growth inh -11%.
Screening CCOc1cc(CNc2ccc(O)cc2)cc(Cl)c1OCc1ccccc1 returned Tb PYK inh -16%.
Screening S=C(Nc1ccc2c(c1)OCO2)Nc1ccccc1Cl returned LmPK inh -3%, Cycloheximide cs 24*, Giardia FBPA inh -12%, Shiga inhibitor 35*, Tb PYK inh 0% and RE007 growth inh 9%.
For CCCCCCCCSC1=CC(=O)C(OC)=C(OC)C1=O the results were Tb PYK inh 14µM* and RE007 growth inh -8%.
`O=C1C(=O)N(c2nccs2)C(c2ccccc2F)/C1=C(\O)c1ccc2c(c1)OCCO2` (configuration not stated) gave LmPK inh 9%, Cycloheximide cs 32*, Shiga inhibitor 33, Tb PYK inh 0% and RE007 growth inh 3%.
For Nc1c(C(=O)c2ccccc2)oc2ccccc12 the results were LmPK inh -1%, Cycloheximide cs 22*, Giardia FBPA inh -2%, Shiga inhibitor 28, Tb PYK inh -3% and RE007 growth inh -18%.
